From the supplement of paper PMC11732987, “Enantioselective OTUD7B fragment discovery through chemoproteomics screening and high-throughput optimisation” (Communications Chemistry, 2025)

What was measured:
Experiment in all cases: log2 ratio of Biotin-Ahx-Ub-VS probe labelling (fragment/DMSO); higher = less target engagement (more negative = stronger competition), active = hit call of the paper (q ≤ 0.05, log2 ratio ≤ -1)
Conditions in all cases: compound concentration: 200 uM; treatment time: 3 h
USP9X = USP9X (UniProt Q93008)
Chain of USP9X (Q93008 whole entry, the tested form may be a part): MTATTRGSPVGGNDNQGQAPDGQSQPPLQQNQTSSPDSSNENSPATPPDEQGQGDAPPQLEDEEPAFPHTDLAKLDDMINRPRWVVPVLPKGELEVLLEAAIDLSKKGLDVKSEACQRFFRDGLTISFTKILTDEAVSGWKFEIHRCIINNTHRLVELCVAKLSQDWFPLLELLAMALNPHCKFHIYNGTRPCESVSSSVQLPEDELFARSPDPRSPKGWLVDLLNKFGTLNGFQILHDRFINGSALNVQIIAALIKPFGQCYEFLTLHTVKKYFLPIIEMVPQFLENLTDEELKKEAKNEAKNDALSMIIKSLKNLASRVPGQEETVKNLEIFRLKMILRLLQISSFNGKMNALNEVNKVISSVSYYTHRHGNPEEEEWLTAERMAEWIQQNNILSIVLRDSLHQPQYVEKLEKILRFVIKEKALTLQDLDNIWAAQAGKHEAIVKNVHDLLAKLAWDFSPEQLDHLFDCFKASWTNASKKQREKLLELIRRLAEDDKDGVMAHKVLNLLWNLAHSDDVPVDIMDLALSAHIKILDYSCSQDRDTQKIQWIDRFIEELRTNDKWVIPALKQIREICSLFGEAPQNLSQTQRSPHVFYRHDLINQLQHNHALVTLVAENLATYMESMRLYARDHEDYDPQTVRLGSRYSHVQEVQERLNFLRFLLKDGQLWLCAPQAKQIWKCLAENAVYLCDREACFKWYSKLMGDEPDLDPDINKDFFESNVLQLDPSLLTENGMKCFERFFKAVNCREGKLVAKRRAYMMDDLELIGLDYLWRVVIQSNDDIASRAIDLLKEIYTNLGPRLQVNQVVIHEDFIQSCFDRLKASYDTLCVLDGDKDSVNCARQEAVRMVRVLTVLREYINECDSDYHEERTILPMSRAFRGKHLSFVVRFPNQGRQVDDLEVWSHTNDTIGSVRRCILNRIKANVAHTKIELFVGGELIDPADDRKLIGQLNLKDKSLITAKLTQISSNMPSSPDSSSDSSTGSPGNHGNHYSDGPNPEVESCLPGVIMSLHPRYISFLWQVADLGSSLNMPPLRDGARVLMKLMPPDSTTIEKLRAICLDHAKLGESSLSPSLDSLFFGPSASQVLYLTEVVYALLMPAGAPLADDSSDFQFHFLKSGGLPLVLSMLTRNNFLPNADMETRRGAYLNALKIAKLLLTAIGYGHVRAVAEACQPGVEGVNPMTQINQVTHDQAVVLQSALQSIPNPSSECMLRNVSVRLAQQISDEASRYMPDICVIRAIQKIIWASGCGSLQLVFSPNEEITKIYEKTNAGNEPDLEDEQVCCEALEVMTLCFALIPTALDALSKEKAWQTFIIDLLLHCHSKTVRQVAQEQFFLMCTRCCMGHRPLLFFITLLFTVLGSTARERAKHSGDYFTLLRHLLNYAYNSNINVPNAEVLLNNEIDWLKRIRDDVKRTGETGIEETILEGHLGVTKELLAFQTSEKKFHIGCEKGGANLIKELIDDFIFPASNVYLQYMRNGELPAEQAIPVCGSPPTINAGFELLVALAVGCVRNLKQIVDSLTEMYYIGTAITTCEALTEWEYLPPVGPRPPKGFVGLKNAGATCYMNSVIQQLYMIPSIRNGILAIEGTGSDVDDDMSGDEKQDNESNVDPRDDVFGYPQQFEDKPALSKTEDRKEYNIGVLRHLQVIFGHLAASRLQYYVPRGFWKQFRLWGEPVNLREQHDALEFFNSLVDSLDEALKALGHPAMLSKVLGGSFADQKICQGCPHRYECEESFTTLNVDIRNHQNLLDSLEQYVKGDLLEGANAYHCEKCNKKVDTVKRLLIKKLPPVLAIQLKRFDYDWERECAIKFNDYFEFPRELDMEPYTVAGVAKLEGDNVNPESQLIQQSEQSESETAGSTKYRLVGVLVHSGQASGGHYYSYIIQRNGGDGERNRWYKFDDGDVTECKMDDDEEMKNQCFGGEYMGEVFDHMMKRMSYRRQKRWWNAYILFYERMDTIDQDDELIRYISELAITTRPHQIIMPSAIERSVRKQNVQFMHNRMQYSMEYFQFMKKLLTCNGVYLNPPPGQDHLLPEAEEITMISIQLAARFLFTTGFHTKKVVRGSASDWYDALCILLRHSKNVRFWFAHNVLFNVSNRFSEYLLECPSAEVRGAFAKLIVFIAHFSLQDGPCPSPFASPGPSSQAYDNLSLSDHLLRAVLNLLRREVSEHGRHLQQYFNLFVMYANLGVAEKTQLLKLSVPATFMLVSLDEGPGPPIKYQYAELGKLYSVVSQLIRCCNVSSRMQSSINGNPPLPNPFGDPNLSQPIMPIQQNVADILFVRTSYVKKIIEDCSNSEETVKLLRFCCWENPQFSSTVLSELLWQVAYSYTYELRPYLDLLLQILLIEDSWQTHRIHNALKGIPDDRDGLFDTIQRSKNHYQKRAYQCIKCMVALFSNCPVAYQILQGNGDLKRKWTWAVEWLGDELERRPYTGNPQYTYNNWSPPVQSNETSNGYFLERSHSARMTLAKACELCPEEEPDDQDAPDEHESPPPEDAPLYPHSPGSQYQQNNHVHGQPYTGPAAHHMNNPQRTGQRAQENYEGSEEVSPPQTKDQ
How it was run: (§1)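 Fragment (200 µM) or vehicle was incubated for 3 h with triplicate HEK293T lysate samples of 495 µg, which were then treated with Biotin-Ahx-Ub-VS at 0.5 µM final for 1 h. Labelled DUBs were enriched on NeutrAvidin, digested with LysC and trypsin, and analysed by diaPASEF LC-MS/MS. Values are average log2 fragment/vehicle ratios from an unpaired t-test on global-median-normalised Spectronaut label-free quantities, using proteins with ≥2 unique peptides.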

UniProt O00487 = target: UniProt O00487
Chain of UniProt O00487 (O00487 whole entry): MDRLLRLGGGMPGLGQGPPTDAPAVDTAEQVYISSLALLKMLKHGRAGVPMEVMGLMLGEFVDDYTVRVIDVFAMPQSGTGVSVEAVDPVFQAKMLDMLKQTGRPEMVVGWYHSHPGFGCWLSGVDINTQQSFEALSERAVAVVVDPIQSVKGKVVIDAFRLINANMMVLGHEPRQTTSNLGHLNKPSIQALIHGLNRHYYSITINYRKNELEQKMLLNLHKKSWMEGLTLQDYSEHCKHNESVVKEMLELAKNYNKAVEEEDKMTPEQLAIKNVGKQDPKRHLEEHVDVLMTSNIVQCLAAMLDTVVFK
How it was run: as §1

UniProt O00507 = target: UniProt O00507
How it was run: as §1

UniProt P51784 = target: UniProt P51784
Chain of UniProt P51784 (P51784 whole entry): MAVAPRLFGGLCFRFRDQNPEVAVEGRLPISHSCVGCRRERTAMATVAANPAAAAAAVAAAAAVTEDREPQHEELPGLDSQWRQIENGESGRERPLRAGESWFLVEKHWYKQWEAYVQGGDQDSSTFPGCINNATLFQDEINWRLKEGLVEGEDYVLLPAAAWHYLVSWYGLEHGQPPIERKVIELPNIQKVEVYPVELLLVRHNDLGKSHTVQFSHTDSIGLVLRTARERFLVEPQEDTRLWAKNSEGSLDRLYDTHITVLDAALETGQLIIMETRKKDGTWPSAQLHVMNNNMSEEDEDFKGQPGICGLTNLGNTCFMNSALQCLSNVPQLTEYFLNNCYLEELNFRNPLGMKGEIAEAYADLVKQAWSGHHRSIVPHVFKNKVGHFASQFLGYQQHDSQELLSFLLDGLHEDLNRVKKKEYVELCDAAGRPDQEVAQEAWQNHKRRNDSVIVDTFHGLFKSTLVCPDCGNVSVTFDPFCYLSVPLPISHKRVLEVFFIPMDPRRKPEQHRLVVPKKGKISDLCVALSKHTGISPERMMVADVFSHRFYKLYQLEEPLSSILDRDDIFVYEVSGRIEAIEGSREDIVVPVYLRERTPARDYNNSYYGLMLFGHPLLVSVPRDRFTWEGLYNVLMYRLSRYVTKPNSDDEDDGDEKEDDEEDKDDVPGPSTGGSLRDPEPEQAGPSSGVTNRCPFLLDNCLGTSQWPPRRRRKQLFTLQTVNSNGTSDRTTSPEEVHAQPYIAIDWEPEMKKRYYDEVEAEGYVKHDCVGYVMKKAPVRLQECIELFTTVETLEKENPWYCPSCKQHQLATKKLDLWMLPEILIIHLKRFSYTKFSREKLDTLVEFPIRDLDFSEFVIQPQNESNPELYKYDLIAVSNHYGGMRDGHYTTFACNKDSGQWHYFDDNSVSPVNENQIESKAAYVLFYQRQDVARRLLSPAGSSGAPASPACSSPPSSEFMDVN
How it was run: as §1

UniProt Q5T2D3 = target: T1, UniProt Q5T2D3
T1 sequence (whole entry): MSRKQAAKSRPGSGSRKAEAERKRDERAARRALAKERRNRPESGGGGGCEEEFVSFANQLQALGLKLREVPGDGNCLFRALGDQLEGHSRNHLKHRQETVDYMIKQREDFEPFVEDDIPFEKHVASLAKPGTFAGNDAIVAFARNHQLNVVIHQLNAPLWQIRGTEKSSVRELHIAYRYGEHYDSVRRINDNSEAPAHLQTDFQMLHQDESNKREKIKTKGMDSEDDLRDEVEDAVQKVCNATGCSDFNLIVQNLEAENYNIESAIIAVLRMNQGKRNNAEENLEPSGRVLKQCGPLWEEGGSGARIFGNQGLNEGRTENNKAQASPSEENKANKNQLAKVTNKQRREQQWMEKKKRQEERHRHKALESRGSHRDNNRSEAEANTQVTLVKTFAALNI
How it was run: as §1

UniProt Q8TE49 = target: T2, UniProt Q8TE49
T2 sequence (whole entry): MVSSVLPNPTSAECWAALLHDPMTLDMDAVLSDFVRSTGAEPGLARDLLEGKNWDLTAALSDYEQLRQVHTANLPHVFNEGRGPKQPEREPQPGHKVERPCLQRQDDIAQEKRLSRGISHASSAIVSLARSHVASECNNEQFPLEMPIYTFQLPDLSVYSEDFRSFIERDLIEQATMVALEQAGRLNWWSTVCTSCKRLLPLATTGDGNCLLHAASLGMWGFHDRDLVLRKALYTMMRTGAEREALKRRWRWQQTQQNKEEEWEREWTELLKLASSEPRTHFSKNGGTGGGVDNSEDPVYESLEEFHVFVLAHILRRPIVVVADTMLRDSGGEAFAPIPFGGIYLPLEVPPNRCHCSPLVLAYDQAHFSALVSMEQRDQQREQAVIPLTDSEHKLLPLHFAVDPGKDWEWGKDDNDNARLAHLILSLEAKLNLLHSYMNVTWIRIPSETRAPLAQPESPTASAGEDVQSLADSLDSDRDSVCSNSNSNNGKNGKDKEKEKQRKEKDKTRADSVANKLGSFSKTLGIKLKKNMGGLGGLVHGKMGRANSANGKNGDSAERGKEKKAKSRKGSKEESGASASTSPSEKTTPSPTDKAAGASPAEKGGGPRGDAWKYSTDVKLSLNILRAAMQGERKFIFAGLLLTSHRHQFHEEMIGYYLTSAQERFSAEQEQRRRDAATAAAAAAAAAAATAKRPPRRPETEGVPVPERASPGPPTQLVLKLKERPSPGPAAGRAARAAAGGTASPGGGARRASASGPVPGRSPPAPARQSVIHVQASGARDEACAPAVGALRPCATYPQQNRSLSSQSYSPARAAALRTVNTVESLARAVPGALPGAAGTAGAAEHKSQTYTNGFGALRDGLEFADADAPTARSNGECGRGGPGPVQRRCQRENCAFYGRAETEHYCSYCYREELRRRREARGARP
How it was run: as §1

UniProt Q9P2H5 = target: T3, UniProt Q9P2H5
T3 sequence (whole entry): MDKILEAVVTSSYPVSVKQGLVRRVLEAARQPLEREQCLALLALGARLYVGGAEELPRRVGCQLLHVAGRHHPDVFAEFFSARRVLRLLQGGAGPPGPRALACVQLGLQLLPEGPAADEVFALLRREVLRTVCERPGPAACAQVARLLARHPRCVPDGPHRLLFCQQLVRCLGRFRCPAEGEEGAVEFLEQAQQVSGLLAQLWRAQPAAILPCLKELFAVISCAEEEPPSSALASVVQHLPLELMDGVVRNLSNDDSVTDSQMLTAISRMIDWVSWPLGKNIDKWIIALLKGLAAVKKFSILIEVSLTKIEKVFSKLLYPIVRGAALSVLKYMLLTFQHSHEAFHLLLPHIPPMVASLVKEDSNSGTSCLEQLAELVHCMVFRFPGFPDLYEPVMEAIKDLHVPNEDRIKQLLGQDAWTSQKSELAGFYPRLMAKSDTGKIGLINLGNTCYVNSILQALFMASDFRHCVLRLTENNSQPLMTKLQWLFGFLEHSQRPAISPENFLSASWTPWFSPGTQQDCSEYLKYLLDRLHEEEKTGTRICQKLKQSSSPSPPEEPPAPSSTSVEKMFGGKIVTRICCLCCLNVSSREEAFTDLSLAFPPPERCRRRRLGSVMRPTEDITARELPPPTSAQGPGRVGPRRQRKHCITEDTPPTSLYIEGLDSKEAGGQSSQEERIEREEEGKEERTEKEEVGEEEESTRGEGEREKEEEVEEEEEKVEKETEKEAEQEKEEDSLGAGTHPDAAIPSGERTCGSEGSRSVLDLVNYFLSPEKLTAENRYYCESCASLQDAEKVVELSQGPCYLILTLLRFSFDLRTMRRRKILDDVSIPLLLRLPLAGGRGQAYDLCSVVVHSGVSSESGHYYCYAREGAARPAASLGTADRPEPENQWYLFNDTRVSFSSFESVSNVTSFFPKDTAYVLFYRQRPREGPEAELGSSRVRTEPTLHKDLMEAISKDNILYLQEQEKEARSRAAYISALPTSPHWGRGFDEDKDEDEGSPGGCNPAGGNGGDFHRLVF
How it was run: as §1

UniProt Q9UGI0 = target: T4, UniProt Q9UGI0
T4 sequence (whole entry): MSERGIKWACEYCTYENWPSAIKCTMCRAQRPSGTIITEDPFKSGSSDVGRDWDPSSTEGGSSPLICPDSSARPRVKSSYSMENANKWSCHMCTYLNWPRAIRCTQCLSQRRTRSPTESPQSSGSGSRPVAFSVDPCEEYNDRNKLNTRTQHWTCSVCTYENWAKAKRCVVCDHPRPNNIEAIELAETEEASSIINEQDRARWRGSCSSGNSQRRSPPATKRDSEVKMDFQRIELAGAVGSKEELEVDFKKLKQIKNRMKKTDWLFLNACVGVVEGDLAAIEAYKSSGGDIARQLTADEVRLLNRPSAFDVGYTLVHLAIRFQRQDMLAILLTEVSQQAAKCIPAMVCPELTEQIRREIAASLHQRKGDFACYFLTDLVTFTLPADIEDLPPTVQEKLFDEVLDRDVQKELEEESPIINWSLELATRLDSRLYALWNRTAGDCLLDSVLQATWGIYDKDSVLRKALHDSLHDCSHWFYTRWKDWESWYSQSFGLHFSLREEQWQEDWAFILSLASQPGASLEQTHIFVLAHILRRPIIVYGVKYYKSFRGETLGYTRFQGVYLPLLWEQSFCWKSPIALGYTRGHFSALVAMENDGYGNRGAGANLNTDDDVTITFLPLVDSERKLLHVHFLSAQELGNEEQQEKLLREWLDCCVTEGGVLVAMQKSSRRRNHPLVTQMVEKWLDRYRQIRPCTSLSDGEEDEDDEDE
How it was run: as §1

YOD1 = target: T5, YOD1 (UniProt Q5VVQ6)
T5 sequence (whole entry): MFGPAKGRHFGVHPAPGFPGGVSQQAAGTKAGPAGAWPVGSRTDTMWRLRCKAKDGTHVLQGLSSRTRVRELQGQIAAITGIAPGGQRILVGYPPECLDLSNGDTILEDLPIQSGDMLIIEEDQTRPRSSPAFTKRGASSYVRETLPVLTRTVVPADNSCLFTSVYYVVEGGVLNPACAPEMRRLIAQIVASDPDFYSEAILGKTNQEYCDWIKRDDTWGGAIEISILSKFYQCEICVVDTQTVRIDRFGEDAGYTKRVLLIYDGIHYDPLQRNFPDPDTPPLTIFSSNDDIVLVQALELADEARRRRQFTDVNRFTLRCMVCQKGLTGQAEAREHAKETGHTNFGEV
How it was run: as §1

Measured: log2 ratio of Biotin-Ahx-Ub-VS probe labelling

Cc1ccc(-c2nnc(C)[nH]2)c(NC(=O)CCl)c1
inactive: USP9X -0.0335 | UniProt O00487 -0.138 | UniProt O00507 -0.0161 | UniProt P51784 0.126 | UniProt Q5T2D3 -0.148 | UniProt Q8TE49 -0.185 | UniProt Q9P2H5 0.245 | UniProt Q9UGI0 -0.97 | YOD1 -0.102
